The subject of one experiment is CRL-7250. Briefly: Cytotoxic Profiling of Annotated Libraries Using Quantitative High-Throughput Screening (AID 1296008). Further: nearly all actives have a fitted effect of over 60% in size. Further: potency means the concentration at half of the fitted maximal effect. On max response: on the % scale 0 is the no-effect control and ±100 the full control effect. Conditions: Five cell lines viability, CellTiter-Glo ATP luminescence, 48-72 h; max response: hits give low values. The procedure, abridged: (§1)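 Cells exposed to compounds for 48 or 72 hr at 37 degrees Celsius. Viability read as ATP-coupled luminescence with CellTiter-Glo after 10 min at room temperature.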

In the next experiment the test system is HEK293. The experiment is described as above. Conditions: Five cell lines viability, CellTiter-Glo ATP luminescence, 48-72 h; max response: hits give low values. In a few lines:
as §1

The subject of experiment [1] is HaCat. Described as above. Conditions: Five cell lines viability, CellTiter-Glo ATP luminescence, 48-72 h; max response: hits give low values. In a few lines:
as §1

In a further experiment the test system is KB-3-1. The description is as above. The note with it: Five cell lines viability, CellTiter-Glo ATP luminescence, 48-72 h; max response: hits give low values. In a few lines: as §1
Experiment [2] has as its system NIH3T3. The description is as above. Conditions: Five cell lines viability, CellTiter-Glo ATP luminescence, 48-72 h; max response: hits give low values. In a few lines: as §1
Experiment [3] has as its system HACAT. Briefly: qHTS assay to identify novel small-molecules to repurpose for Merkel cell carcinoma treatment (AID 1296009). Further: nearly all actives have a fitted effect of over 60% in size. The note with it: MCC and control cell lines, CellTiter-Glo viability, 72 h; at 44.8 µM (top of the series) unless noted. In a few lines:
(§2)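 Cells were treated for 72 hr at 37 degree celsius with compounds in 8- or 11-point dose response. Viability was read by CellTiter-Glo luminescence, normalized to no-cell (cytotoxicity) and DMSO controls.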

In another experiment the test system is MCC-13. Described as above. Conditions: MCC and control cell lines, CellTiter-Glo viability, 72 h; series mostly up to 46 µM. In a few lines:
as §2

For a further experiment, the system named is MCC-26. The description is as above. Conditions: MCC and control cell lines, CellTiter-Glo viability, 72 h; series mostly up to 46 µM. The procedure, abridged:
as §2

A further experiment has as its system MKL-1. The description is as above. The note with it: MCC and control cell lines, CellTiter-Glo viability, 72 h; series mostly up to 46 µM. In a few lines:
as §2

The next experiment relates to MKL-2. Described as above. Conditions: MCC and control cell lines, CellTiter-Glo viability, 72 h; series mostly up to 46 µM. In a few lines: as §2
The subject of a further experiment is UISO. The description is as above. Conditions: MCC and control cell lines, CellTiter-Glo viability, 72 h; series mostly up to 46 µM. In a few lines:
as §2

The next experiment has as its system WaGa. The description is as above. Conditions: MCC and control cell lines, CellTiter-Glo viability, 72 h; series mostly up to 46 µM. In a few lines:
as §2

In the next experiment the test system is C33A. Briefly: Primary qHTS to identify gynecologic anti-cancer compounds using libraries of approved drugs and bioactive compounds (AID 1345084). Further: on the % scale 0 is the no-effect control and ±100 the full control effect; nearly all actives have a fitted effect of over 55% in size. Conditions: Gynecologic cancer cell panel viability, ATPlite luminescence, 48 h; series mostly up to 57.5 µM. The procedure, abridged: (§3)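 Five-point cytotoxicity, 48 h drug exposure at 37 C, 5% CO2, on cells seeded 16 h beforehand. ATP content read by ATPlite luminescence.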

In the next experiment the test system is CAOV3. The experiment is described as above. The note with it: Gynecologic cancer cell panel viability, ATPlite luminescence, 48 h; series mostly up to 57.5 µM. In a few lines:
as §3

A further experiment concerns CASKI. The experiment is described as above. Conditions: Gynecologic cancer cell panel viability, ATPlite luminescence, 48 h; series mostly up to 57.5 µM. In a few lines: as §3
Another experiment deals with HEK293T. Briefly: qHTS assay to identify novel small-molecules to repurpose for Merkel cell carcinoma treatment (AID 1296009). Further: nearly all actives have a fitted effect of over 60% in size. The note with it: MCC and control cell lines, CellTiter-Glo viability, 72 h; at 44.8 µM (top of the series). The procedure, abridged: as §2
Experiment [4] relates to NIH3T3. The description is as above. The note with it: MCC and control cell lines, CellTiter-Glo viability, 72 h; at 44.8 µM (top of the series) unless noted. The procedure, abridged:
as §2

The subject of another experiment is TAB113. Briefly: qHTS profiling for inhibitors of Plasmodium falciparum proliferation (AID 504749).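 Further: 0% = DMSO vehicle and full inhibition = artemisinin control; nearly all actives have a fitted effect of over 60% in size.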 Conditions: P. falciparum in erythrocytes, SYBR Green DNA, 72 h; series mostly up to 28.7 µM. In a few lines: (§4)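 P. falciparum-infected erythrocytes (0.3% parasitemia, 2.5% hematocrit) incubated with compound 72 h at 37 C, 5% CO2. Parasite DNA detected by SYBR Green after lysis, overnight at room temperature; normalised to 0.29 uM artemisinin and DMSO.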

The test system of another experiment is TAB165. The experiment is described as above. Conditions: P. falciparum in erythrocytes, SYBR Green DNA, 72 h; series mostly up to 28.7 µM. The procedure, abridged: as §4
The subject of another experiment is W2. Described as above. The note with it: P. falciparum in erythrocytes, SYBR Green DNA, 72 h; series mostly up to 28.7 µM. The procedure, abridged: as §4

Several values for one entry are separate records, joined by “and”; a condition that tells them apart may be missing. Equal values may be shown once. Inconclusive results are not listed. Values without a mark were called inactive. Activity calls are given as the source filed them. The call rests on the fitted dose curve; in most records, active means well fitted curve in the direction sought with a large enough effect; inconclusive means small, poorly fitted or top-dose-only effect, or another doubt; inactive means no such curve, though single readings can be large; an effect the other way counts as inactive or inconclusive.

On to `CN1C[C@H]2c3ccccc3Oc3ccc(Cl)cc3[C@@H]2C1`, for which the max response was -7.6% and -3.52% with CRL-7250; -7.18% with KB-3-1; -1.33% and 3.58% with NIH3T3 [2]. The Potency with HEK293 was 10.6 µM (active). Further, the outcome in the experiment on HaCat [1] and in the experiment with HACAT [3] was inactive. For the same compound, the Potency entry in the experiment with MCC-13, in the experiment with MCC-26, in the experiment on MKL-1, in the experiment with MKL-2, in the experiment with UISO and in the experiment with WaGa was “inactive” each time. Moreover, the Potency entry in the experiment on C33A, with CAOV3 and in the experiment with CASKI was “inactive” throughout.
Take `COc1cc(NC(=O)c2ccc(-c3ccc(Cl)cc3)o2)cc(OC)c1`: the compound was called inactive in the experiment with CRL-7250, with HaCat [1] and in the experiment with HACAT [3]. The max response with HEK293 is 2.11%; in the experiment with KB-3-1 it was 5.65%; in the experiment with NIH3T3 [2], 1.05%. For the same compound, the Potency result in the experiment with MCC-13, in the experiment with MCC-26, in the experiment with MKL-1, in the experiment with MKL-2, in the experiment with UISO and in the experiment with WaGa was “inactive” each time.
Take `COc1ccc(-c2coc3cc(O)ccc3c2=O)cc1`: the result in the experiment on CRL-7250, in the experiment on HaCat [1] and with HACAT [3] was inactive. Also, the max response in the experiment on HEK293 is -7.99%; with KB-3-1, 7.74%; in the experiment on NIH3T3 [2] it was -7.78%. For the same compound, the Potency result in the experiment on MCC-13, in the experiment with MCC-26, in the experiment with MKL-1, in the experiment with MKL-2, in the experiment with UISO and with WaGa was “inactive” each time.
Take `CC(=O)O[C@]1(C(C)=O)CC[C@@H]2[C@@H]3C[C@H](C)C4=CC(=O)CC[C@]4(C)[C@H]3CC[C@@]21C`: the max response with CRL-7250 was 2.81%; in the experiment with NIH3T3 [2] it was -6.3%. The outcome in the experiment with HEK293, in the experiment with HaCat [1], with KB-3-1, in the experiment with HACAT [3] and in the experiment on HEK293T was inactive. For the same compound, the Potency result in the experiment with MCC-13, in the experiment on MCC-26 and in the experiment with UISO was “inactive” each time.
In the case of `CO[C@H]1C[C@@H]2CC[C@@H](C)[C@@](O)(O2)C(=O)C(=O)N2CCCC[C@@H]2C(=O)O[C@H]([C@@H](C)C[C@@H]2CC[C@H](O)[C@H](OC)C2)CC(=O)[C@H](C)C=C(C)[C@@H](O)[C@@H](OC)C(=O)[C@H](C)C[C@H](C)C=CC=CC=C1C`, the max response in the experiment with CRL-7250 was -19.3%; in the experiment with HEK293, -97.2%; in the experiment with KB-3-1, -8.34%. Moreover, the outcome with HaCat [1] and with HACAT [3] was inactive. Moreover, the outcome in the experiment on NIH3T3 [2] and in the experiment with NIH3T3 [4] was “inactive; activator” in each case. Besides, the Potency entry in the experiment on MCC-13, in the experiment on MCC-26 and in the experiment with UISO was “inactive” each time.
Consider `C=C1C(=O)OC(CCCCCCCC)C1C(=O)O` (stereo unspecified), for which the compound was called inactive in the experiment on CRL-7250, with HEK293, in the experiment with HaCat [1], in the experiment on HACAT [3] and in the experiment on HEK293T. Moreover, the figures for the max response in the experiment with KB-3-1 and in the experiment on NIH3T3 [2] were -17.3% and 2.38%, respectively. Moreover, the Potency result with MCC-13, with MCC-26, with MKL-1, with MKL-2, with UISO and in the experiment with WaGa was “inactive” each time.
In the case of `CCN(CC)CCOC(=O)c1ccc(N)cc1`, the Potency entry in the experiment with TAB113, with TAB165, with W2, in the experiment with MCC-13, with MCC-26 and in the experiment with MKL-1 was “inactive” in each case. Besides, the Potency result in the experiment with MKL-2, in the experiment with UISO, in the experiment on WaGa, with C33A, with CAOV3 and in the experiment with CASKI was “inactive” each time. The max response is -12% with CRL-7250, 14% in the experiment on KB-3-1 and -2.46% with NIH3T3 [2]. Moreover, the compound was called inactive with HEK293, in the experiment with HaCat [1], in the experiment on HACAT [3] and with HEK293T.

(Values after PubChem BioAssay (NCATS).)
